Results as given in PMC10163288.
The list is a sample of the results. No count for the full screen is at hand.

B1: il10ra_site1_sap_12_mot_HHH_b1_06789_af2_000000041_0001_1_20_H_._HHH_b2_05839_af2_0001_0000300031_0000002_0_0001 (protein)
chain: SSSSSDEEEIEELLREIKELLENNDRERALELIQEALRVIFQHSDEEALRELFELVRKLGSSSSS
B2: il10ra_site1_sap_22_mot_HHH_b2_03220_af2_000000223_0001_23_40_H_._HHH_b1_01542_0001_0000500044_0000001_0_0001_af2pred_0001 (protein)
chain: SSSSSEEEVEELERRIEELLEEGNRHEAAALILRLFALAHELRDPEVEEEARRLAQLAANSSSSS
B3: il10ra_site1_normal_mot_HHH_b2_06857_af2_000000179_0001_42_54_H_._HHH_b1_05676_af2_0001_0000100011_0000001_0 (protein)
chain: SSSSDETEEVVELLRRAAELHSDGDHEEARRLLEEAQELAEELGNELLRYQIEFAERSLDSSSSS
B4: il10ra_site1_sap_25_mot_HHH_b1_01879_000000050_0001_1_18_H_._HHH_b1_08444_0001_0000100004_0000001_0_0001 (protein)
chain: SSSSSTQELYELSRKAMELLRNGNPEEAEKLLEEALELAEEEGNWAAIVALRYILRAIRRSSSSS
B5: il10ra_site1_sap_17_mot_HEEHE_1605_000000211_0001_40_56_H_._9e622f7d73aa0ff91040b48e8c7f7504_0001_1_af2_0001_0000600013_0000002_0_0001 (protein)
chain: SSSSSDANHEALELVLEAMHAMLRGDREEAERLLEEALELAREGNNERLAKQIEILLENASSSSS
B6: il10ra_site1_normal_mot_HHH_b1_04065_000000255_0001_41_56_H_._HHH_b1_07236_0001_0000100003_0000001_1 (protein)
chain: SSSSDEEYRREVEELLEEAEQIEDPHERAEVLARALRRAYEGRDPELFRLVDRVAIELYFSSSSS
B7: il10ra_site1_sap_21_mot_HHH_b2_06979_000000158_0001_42_57_H_._HHH_b1_00540_af2_0001_0000100003_0000001_0_0001 (protein)
chain: SSSTLTERIYKLSEKALELLKQGDTEEAEEVVEEAIELAEEAGSRVLAHVLEFLLEAIKRRSSSS
B8: il10ra_site1_normal_mot_HHH_b2_06090_af2_000000001_0001_1_19_H_._HHH_b1_07022_0001_0000500035_0000001_0 (protein)
chain: SSSSSQEVAELIIEAFRLLLRGDEEEVERLLEELKELAEELNDPALRRLVEILEEAIKAASSSSS
B9: il10ra_site1_sap_19_mot_HHH_b2_07521_000000141_0001_20_37_H_._HHH_b1_07537_af2_0001_0000400008_0000001_0_0001 (protein)
chain: SSSSSDEERLEELLEELKELLEEGDRERFLRVALEVLRLAFQSSDEEALQAVWRLVKKWGSSSSS
B10: il10ra_site1_normal_mot_HHH_b1_03094_000000294_0001_1_20_H_._HHH_b1_05478_af2_0001_0000100005_0000001_0 (protein)
chain: SSSSDEENQEALELSLEALRLALRGDPEKAREVLEEAFELAERANNERLLRIIEELLEALHSSSS
B11: il10ra_site1_normal_mot_HHH_b1_06789_af2_000000041_0001_1_20_H_._HHH_b1_02788_0001_0000100006_0000001_0 (protein)
chain: SSSSDLEEEIEEAIEEARENGDELIVQILEILLRQIRRDGSPNARWLVRQVIKALKNLLENSSSS
B12: il10ra_site1_sap_24_mot_HHH_b2_06857_af2_000000179_0001_42_54_H_._HHH_b1_04179_af2_0001_0000200006_0000001_1_0001 (protein)
chain: SSSSSDATRELYRLSKEAAELLAEGNPEEAQRVAEEAFELAEEAGNRVLLHAIEHLLRDISSSSS
B13: il10ra_site1_normal_mot_HHH_b2_07521_000000141_0001_20_37_H_._HHH_b1_01332_0001_0000100002_0000001_0_af2pred_0001 (protein)
chain: SSSSDEEEKRLRLALRLARFLIEQGDEEAARKLLEWIRELAKRANDEEALEEAQRLLEEVGSSSS
B14: il10ra_site1_normal_mot_HHH_b1_01879_000000050_0001_1_18_H_._HHH_b1_04021_0001_0000200009_0000001_0_af2pred_dldesign_0_af2pred (protein)
chain: SSSSSELDALLAALEAAVAAGDEAAVRELSVRVSRLALEANNKEVLKKVFDLMVDFYKKLSSSSS
B15: il10ra_site1_sap_20_mot_HHH_b1_05126_000000053_0001_38_52_H_._HHH_b2_05116_af2_0001_0000900047_0000001_0_0001 (protein)
chain: SSDEREELKEEVEEEVEKAVENKDPELVKEIIAKALMEAARLRDDQLSMAIIRIYARANQLLQSS
B16: il10ra_site1_normal_mot_HHH_b2_08144_af2_000000046_0001_38_52_H_._HHH_b1_00696_0001_0000600035_0000001_0 (protein)
chain: SSSSTEEIQRIMELLRRAAELLNEGNPEEAEKLIEEAEELVKEANDPLLEIQLRFLERDINSSSS
B17: il10ra_site1_sap_23_mot_HHH_b1_01233_000000085_0001_1_18_H_._HHH_b1_01214_0001_0000100002_0000001_0_0001 (protein)
chain: SSSSDEEHIEELARAVERQLEQLSKYDPRLLERLAEAARKALELWDEELAREIEELAKELLSSSS
B18: il10ra_site1_normal_mot_HHH_b2_00984_000000042_0001_1_20_H_._HHH_b2_02613_af2_0001_0000700025_0000001_0 (protein)
chain: SSSSSTEEEIEELIKKAEEAAENGDPRKAFELLAEASRYALELGDAELLQEIWELIKKLNSSSSS
B19: il10ra_site1_sap_23_mot_HHH_b1_03574_000000194_0001_1_18_H_._HHH_b1_05868_0001_0000200012_0000002_0_0001 (protein)
chain: SSSSSDRDELYELIEEALELLARGNPEEAERVLEEARELAEELGNRVFLVVIRFLLKDIKSSSSS
B20: il10ra_site1_normal_mot_HHH_b1_05056_000000217_0001_1_20_H_._HHH_b2_04285_0001_0000100002_0000001_0 (protein)
chain: SSSSDLEEEIERLEEELREARERGDKELALQLLLRLLRLAYETRDEELLRELWEIVRKLFSSSSS
B21: il10ra_site1_normal_mot_HHH_b1_04693_000000238_0001_19_36_H_._HHH_b2_06085_af2_0001_0000700026_0000002_0 (protein)
chain: SSSSSDQELYELIRELIELLLEGDEEEIERLEEEIEKLAKELNNRVLLFVARAARRLQEKSSSSS
B22: il10ra_site1_sap_20_mot_HHH_b1_08622_000000192_0001_23_40_H_._HHH_b2_06485_0001_0000100001_0000003_0_0001_af2pred_0001 (protein)
chain: SSSSSEFEEAIKAARESIEHALRLGDDEKVEQALRLLERLARDANDEEAEKFIEEVEELLSSSSS
B23: il10ra_site1_sap_11_mot_HHH_b1_00456_000000263_0001_1_17_H_._HHH_b2_06141_0001_0000200005_0000001_0_0001_af2pred_0001 (protein)
chain: SSSSDIAERLVELALEAARLAAERGDPEAVRRALEQAEHLAKLNNNPELEEEVKELEEELSSSSS
B24: il10ra_site1_sap_15_mot_HHH_b1_00814_af2_000000078_0001_43_57_H_._HHH_b2_00250_af2_0001_0000100010_0000001_0_0001_af2pred_0001 (protein)
chain: SSSSSRSAEEAIRRLLRAAKQLEDEERLKLAIRDALAAAEFLGNEELVEELRKILEELRSSSSSS

target: il10ra, Q13651; assay: yeast display titration
Sequence (Q13651 whole entry): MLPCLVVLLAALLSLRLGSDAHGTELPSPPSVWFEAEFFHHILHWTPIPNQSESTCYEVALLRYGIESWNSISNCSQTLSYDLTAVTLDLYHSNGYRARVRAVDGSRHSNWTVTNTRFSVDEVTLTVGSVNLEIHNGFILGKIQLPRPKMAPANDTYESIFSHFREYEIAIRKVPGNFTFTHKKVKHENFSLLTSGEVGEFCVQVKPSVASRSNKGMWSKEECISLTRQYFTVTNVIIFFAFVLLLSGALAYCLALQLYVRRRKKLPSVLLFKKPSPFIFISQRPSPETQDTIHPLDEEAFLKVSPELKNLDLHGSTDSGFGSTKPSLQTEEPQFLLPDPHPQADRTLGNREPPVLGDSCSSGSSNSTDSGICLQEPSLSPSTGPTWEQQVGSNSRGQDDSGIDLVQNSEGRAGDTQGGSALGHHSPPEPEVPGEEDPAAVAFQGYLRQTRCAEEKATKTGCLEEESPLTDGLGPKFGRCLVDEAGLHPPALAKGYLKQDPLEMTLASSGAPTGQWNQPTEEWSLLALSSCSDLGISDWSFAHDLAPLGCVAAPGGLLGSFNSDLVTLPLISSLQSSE

Apparent Kd, inactive:
B1 no binding seen
B2 no binding seen
B3 no binding seen
B4 no binding seen
B5 no binding seen
B6 no binding seen
B7 no binding seen
B8 no binding seen
B9 no binding seen
B10 no binding seen
B11 no binding seen
B12 no binding seen
B13 no binding seen
B14 no binding seen
B15 no binding seen
B16 no binding seen
B17 no binding seen
B18 no binding seen
B19 no binding seen
B20 no binding seen
B21 no binding seen
B22 no binding seen
B23 no binding seen
B24 no binding seen
